The target of experiment [1] is Protein kinase C gamma type (Homo sapiens) (UniProt P05129). As to conditions: at 1 µM.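 Note: each value is an averaged percent inhibition of the enzyme.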
Experiment [2] has as its target T1, Protein kinase C iota type (Homo sapiens) (UniProt P41743).
T1 sequence (whole entry): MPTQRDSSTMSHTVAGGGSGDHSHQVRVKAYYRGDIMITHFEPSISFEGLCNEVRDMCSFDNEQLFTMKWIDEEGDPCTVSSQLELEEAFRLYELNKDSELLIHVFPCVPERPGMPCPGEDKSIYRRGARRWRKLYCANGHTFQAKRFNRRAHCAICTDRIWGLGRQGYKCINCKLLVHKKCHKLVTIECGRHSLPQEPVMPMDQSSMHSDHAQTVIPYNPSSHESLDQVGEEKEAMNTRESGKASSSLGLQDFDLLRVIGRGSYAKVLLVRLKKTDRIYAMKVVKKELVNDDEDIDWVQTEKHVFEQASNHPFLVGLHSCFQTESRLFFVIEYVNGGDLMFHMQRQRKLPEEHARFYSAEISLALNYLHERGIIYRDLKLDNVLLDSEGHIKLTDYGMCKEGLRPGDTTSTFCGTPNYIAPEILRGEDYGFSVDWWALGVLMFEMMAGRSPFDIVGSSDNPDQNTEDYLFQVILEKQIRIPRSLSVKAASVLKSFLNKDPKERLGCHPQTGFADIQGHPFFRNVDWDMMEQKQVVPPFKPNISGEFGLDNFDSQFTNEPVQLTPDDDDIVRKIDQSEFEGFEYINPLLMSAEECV
As to conditions: at 0.1 µM.

The target in experiment [3] is T1, Protein kinase C iota type (Homo sapiens). As to conditions: at 1 µM.
Experiment [4] deals with Protein kinase C theta type (Homo sapiens) (UniProt Q04759). The settings on record: at 0.1 µM.
The target is the same in experiment [5]. The settings on record: at 1 µM.
In experiment [6] the target is Protein kinase C beta type (Homo sapiens) (UniProt P05771). The settings on record: at 0.1 µM.
The target is the same in experiment [7]. As to conditions: at 1 µM.
For experiment [8], the target named is T2, Serine/threonine-protein kinase D1 (Homo sapiens) (UniProt Q15139).
T2 sequence (whole entry): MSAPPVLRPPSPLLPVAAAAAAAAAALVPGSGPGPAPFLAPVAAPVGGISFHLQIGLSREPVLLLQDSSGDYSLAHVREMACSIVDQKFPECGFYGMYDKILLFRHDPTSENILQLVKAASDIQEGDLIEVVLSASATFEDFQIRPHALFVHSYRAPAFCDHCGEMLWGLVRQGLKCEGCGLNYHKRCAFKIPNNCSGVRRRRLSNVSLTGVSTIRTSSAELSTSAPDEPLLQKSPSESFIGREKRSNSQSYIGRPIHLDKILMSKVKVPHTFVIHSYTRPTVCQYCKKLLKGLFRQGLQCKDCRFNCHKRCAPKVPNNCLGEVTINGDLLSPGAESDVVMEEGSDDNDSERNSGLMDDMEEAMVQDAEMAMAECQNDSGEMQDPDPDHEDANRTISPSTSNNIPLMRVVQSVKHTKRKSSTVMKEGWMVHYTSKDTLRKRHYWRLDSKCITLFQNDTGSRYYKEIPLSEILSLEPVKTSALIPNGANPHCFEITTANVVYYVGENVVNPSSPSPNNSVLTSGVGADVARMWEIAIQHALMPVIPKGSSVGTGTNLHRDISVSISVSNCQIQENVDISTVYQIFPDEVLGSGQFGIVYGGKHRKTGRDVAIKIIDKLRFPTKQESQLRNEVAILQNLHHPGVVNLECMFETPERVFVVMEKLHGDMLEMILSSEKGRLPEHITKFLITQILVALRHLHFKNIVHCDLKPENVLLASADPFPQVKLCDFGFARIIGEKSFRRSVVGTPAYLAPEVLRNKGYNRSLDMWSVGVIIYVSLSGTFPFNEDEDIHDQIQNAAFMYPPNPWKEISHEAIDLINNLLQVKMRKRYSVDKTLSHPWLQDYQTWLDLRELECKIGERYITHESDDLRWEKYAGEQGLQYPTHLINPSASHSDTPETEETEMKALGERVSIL
The settings on record: at 0.1 µM.

Experiment [9] concerns the target T2, Serine/threonine-protein kinase D1 (Homo sapiens). As to conditions: at 1 µM.
Experiment [10] deals with T3, Serine/threonine-protein kinase D2 (Homo sapiens) (UniProt Q9BZL6).
T3 sequence (whole entry): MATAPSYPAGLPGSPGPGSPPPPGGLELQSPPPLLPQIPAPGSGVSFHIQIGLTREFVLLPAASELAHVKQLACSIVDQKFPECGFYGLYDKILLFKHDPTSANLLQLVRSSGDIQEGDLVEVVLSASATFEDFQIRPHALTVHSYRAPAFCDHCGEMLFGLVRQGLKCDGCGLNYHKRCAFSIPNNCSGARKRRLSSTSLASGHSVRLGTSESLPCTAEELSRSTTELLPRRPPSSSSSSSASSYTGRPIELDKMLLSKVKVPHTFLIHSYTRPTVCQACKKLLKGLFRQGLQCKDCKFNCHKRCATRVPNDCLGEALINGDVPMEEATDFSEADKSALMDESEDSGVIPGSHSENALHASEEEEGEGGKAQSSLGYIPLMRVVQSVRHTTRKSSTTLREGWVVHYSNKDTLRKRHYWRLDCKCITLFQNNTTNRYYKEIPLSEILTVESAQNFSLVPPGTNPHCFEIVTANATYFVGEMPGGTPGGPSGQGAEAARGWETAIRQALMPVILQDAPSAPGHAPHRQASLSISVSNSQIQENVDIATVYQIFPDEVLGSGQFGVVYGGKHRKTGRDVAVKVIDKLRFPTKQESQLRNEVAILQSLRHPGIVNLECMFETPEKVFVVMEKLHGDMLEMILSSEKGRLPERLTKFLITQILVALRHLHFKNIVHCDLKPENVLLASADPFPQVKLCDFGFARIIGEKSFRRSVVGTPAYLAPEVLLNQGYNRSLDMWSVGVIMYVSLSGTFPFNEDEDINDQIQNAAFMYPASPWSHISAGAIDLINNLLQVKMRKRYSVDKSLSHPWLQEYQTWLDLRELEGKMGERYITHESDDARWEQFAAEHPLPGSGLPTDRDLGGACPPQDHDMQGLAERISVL
The settings on record: at 0.1 µM.

Experiment [11] concerns the target T3, Serine/threonine-protein kinase D2 (Homo sapiens). The settings on record: at 1 µM.
For experiment [12], the target named is T4, Serine/threonine-protein kinase D3 (Homo sapiens) (UniProt O94806).
T4 sequence (whole entry): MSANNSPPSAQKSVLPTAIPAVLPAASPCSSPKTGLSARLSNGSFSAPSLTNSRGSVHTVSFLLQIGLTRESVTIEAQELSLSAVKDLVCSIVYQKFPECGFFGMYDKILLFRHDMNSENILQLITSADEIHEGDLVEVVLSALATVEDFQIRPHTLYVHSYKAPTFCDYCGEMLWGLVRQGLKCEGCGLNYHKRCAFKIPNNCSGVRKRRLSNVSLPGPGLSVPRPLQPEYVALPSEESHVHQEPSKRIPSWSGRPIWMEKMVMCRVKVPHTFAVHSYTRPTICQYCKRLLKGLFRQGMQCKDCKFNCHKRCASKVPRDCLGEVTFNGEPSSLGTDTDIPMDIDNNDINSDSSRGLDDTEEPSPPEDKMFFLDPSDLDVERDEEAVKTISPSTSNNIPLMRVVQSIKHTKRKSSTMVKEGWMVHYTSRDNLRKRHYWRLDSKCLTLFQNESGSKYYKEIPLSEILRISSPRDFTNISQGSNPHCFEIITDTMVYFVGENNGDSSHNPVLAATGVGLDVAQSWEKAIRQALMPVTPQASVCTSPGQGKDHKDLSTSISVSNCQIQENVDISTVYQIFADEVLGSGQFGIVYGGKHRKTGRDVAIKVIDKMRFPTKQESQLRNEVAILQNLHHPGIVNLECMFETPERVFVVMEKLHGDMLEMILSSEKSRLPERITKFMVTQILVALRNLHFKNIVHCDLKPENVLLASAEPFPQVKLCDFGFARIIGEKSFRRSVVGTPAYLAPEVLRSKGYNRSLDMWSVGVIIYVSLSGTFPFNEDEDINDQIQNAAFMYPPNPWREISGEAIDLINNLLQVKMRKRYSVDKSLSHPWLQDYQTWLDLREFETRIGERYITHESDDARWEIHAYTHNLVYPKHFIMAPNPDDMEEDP
As to conditions: at 0.1 µM.

Experiment [13] has as its target T4, Serine/threonine-protein kinase D3 (Homo sapiens). As to conditions: at 1 µM.
For experiment [14], the target named is T5, cGMP-dependent protein kinase 1 (Homo sapiens) (UniProt Q13976).
T5 sequence (whole entry): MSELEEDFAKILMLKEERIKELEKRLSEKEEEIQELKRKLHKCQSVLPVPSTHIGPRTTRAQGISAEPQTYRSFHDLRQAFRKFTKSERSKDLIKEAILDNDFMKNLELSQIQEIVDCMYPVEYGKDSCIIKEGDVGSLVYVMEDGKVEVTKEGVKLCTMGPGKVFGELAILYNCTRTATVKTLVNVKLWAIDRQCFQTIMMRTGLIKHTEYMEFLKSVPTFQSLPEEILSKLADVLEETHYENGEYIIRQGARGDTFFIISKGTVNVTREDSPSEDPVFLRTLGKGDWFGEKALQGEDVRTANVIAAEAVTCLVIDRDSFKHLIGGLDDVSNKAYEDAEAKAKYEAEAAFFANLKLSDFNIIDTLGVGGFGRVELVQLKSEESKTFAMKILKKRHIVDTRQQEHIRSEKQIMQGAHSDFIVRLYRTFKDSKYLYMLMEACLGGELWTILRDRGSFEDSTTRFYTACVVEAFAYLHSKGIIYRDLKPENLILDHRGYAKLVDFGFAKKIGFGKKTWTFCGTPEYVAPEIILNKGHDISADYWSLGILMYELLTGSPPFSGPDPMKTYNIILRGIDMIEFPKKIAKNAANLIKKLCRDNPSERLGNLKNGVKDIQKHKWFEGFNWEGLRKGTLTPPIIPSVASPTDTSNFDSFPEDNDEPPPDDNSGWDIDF
As to conditions: at 0.1 µM.

Experiment [15] concerns the target T5, cGMP-dependent protein kinase 1 (Homo sapiens). The settings on record: at 1 µM.
Experiment [16] addresses T6, cGMP-dependent protein kinase 2 (Homo sapiens) (UniProt Q13237).
T6 sequence (whole entry): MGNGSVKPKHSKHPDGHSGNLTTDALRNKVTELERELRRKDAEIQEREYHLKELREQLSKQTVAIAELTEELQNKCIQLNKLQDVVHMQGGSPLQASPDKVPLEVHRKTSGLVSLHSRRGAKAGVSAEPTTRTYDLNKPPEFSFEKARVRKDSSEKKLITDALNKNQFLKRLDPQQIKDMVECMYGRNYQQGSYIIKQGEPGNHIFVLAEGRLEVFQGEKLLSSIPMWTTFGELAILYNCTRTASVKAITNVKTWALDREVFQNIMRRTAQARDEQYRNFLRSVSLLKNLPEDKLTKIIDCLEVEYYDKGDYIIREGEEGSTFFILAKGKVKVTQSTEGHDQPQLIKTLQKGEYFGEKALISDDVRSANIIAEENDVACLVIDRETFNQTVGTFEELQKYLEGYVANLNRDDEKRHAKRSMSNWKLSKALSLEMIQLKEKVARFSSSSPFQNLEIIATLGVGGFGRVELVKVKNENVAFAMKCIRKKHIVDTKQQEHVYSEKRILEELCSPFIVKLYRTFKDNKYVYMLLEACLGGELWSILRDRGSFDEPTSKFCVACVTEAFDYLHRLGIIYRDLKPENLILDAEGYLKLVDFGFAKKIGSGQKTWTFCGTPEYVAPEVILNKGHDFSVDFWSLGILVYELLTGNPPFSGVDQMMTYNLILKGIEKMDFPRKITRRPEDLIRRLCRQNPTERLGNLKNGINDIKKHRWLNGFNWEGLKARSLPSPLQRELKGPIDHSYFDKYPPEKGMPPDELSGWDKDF
As to conditions: at 0.1 µM.

In experiment [17] the target is T6, cGMP-dependent protein kinase 2 (Homo sapiens). As to conditions: at 1 µM.
Experiment [18] deals with T7, cAMP-dependent protein kinase catalytic subunit PRKX (Homo sapiens) (UniProt P51817).
T7 sequence (whole entry): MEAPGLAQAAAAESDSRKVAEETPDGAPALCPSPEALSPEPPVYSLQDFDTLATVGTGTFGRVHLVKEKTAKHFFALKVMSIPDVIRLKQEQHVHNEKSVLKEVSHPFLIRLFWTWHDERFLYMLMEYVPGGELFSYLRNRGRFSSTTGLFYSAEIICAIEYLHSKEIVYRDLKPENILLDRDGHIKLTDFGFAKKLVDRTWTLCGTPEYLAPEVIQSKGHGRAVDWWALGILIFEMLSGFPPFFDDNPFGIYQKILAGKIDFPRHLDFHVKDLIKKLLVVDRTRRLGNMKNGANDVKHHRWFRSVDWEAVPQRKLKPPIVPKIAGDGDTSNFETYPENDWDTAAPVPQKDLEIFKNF
As to conditions: at 0.1 µM.

The target of experiment [19] is T7, cAMP-dependent protein kinase catalytic subunit PRKX (Homo sapiens). As to conditions: at 1 µM.
The target in experiment [20] is Rho-associated protein kinase 1 (Homo sapiens) (UniProt Q13464). The settings on record: at 0.1 µM.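 Note: values are mean percent inhibition of ROCK1.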

Experimental findings from ChEMBL document CHEMBL1961873, “Compounds: GSK PKIS; Assays: Nanosyn kinase panel” (2012) are described below.

Structures are written as SMILES.

Sequence of Protein kinase C theta type (Homo sapiens) (Q04759 whole entry, looked up): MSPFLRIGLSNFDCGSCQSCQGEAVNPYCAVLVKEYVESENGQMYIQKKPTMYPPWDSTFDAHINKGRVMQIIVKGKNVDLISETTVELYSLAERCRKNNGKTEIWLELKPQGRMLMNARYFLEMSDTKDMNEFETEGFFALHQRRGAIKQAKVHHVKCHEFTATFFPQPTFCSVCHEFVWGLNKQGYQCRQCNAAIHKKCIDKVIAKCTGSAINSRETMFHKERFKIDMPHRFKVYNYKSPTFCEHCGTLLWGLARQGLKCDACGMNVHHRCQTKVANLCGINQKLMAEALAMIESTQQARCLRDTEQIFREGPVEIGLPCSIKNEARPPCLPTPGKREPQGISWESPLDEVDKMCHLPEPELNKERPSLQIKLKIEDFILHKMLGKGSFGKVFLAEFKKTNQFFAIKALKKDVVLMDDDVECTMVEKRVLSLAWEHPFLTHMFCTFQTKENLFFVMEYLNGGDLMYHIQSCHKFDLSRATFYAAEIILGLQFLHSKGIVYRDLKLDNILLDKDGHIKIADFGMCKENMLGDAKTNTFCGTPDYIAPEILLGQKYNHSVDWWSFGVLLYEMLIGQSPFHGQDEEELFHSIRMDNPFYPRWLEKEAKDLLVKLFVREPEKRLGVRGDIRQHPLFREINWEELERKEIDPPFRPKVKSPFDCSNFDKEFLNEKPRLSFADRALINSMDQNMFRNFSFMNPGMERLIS
Sequence of Protein kinase C beta type (Homo sapiens) (P05771 2-671 limits assumed): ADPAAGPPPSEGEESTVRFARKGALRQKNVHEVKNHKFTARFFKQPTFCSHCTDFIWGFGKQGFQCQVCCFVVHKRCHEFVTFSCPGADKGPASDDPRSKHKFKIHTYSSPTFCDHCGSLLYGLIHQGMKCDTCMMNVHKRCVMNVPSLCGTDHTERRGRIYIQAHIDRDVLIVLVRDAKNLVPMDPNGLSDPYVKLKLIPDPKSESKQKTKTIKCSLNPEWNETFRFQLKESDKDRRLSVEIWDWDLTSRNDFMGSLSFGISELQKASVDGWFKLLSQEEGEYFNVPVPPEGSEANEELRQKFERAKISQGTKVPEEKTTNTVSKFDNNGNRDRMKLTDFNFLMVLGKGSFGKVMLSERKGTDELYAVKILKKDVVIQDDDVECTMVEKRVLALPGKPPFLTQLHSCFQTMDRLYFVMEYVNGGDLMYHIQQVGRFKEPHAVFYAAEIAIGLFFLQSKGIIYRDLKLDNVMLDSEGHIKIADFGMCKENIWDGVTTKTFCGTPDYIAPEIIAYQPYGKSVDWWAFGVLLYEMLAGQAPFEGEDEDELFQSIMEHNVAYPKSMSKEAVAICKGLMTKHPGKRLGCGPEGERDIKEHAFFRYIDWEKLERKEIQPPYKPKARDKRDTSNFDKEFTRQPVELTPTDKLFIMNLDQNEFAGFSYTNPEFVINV
Sequence of Rho-associated protein kinase 1 (Homo sapiens) (Q13464 2-1354 limits assumed): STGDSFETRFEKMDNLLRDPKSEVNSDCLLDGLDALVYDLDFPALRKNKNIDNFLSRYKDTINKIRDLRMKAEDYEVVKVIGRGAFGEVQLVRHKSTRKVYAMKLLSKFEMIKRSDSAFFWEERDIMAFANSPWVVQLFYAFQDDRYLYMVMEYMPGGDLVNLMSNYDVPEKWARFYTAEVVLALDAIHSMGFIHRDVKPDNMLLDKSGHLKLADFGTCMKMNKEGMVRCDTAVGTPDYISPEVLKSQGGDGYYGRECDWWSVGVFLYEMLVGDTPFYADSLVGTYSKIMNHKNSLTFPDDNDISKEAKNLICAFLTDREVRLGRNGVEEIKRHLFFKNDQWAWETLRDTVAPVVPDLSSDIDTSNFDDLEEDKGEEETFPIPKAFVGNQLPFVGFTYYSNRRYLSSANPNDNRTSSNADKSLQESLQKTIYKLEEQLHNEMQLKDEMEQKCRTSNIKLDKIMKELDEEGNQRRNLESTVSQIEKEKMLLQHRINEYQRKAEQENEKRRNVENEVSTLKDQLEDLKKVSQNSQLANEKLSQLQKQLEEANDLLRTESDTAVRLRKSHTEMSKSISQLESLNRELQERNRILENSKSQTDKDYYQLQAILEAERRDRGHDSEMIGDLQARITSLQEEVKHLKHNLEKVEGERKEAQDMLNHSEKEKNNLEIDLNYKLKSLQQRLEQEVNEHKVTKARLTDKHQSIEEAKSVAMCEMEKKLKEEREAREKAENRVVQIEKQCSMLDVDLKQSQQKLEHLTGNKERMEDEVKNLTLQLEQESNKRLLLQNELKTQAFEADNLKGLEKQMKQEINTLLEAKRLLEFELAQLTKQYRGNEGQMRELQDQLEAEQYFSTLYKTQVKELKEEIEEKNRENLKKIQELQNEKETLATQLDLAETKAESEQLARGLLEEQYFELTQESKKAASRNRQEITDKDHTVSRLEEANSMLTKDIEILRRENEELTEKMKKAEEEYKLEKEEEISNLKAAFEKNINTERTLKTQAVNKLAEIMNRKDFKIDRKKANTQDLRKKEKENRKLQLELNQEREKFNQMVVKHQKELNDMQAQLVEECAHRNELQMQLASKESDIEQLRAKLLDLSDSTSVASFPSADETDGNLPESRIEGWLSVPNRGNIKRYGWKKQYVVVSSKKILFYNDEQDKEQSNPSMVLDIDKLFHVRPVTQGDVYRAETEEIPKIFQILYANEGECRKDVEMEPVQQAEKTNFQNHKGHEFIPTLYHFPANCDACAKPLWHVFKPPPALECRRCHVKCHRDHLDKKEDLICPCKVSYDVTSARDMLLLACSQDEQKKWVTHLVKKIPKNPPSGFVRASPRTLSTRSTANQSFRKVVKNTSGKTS

On to `Nc1nc(-c2ccc(F)cc2)c(-c2ccc3ncccc3n2)s1`, for which the inhibition – broadly, the drop in the measured response relative to a control, in per cent – in experiment [1] came to 4.5%; in experiment [2], 2.17%; in experiment [3] it was 1.59%; in experiment [4], 1.69%; in [5], 3.74%; in [6] it was 1.11%. Further, the inhibition in experiment [7] is 3.48%; in experiment [8], 8%; in experiment [9], 45%; in [10], 8.22%; in [11], 51.9%; in [12], 8.64%. For the same molecule, the inhibition in [13] worked out at 41.8%; in experiment [14], 0.69%; in [15] it was 4.97%; in experiment [16], 2.78%; in experiment [17] it was 4.3%; in [18], 2.61%. The values for the inhibition in experiment [19] and in [20] were 3.14% and 0.86%, respectively.
With `CCn1c(-c2nonc2N)nc2c(C#CC(C)(C)O)nc(OC[C@H](N)c3ccccc3)cc21`, the inhibition in [1] came to 45.5%; in experiment [2] it was 0.16%; in [3], 3.1%; in [4] it was 55.1%; in experiment [5], 82.7%; in experiment [6] it was 16.3%. The inhibition in experiment [7] worked out at 59.4%; in experiment [8] it was 5.85%; in experiment [9] it was 29.9%; in experiment [10], 5.65%; in experiment [11] it was 25.6%; in experiment [12] it was 5.89%. The inhibition in experiment [13] was determined as 28.6%; in experiment [14], 23.8%; in experiment [15], 71.3%; in experiment [16], 56.9%; in experiment [17], 78.8%; in [18], 84.2%. For the same molecule, the inhibition in [19] was found to be 87.1%; in [20] it was 2.85%.
